Only some compounds are listed: those with a hit (about 7.2% of all), similar ones and a draw of the others.
FMDV antiviral: foot and mouth disease virus antiviral activity; FMDV antiviral cell-based qHTS; Potency, µM (highest dose often 57.9 µM), for the others: at the top dose activity change, negative = inhibition, actives largely listed as inhibitors; 410,000 tested, 1.2% active; AID 1159524; calls by dose curve; tested in HEK293T cells; further: read-out not given here; nearly all actives have a fitted effect of over 45% in size
LASV entry inh: inhibitors of Lassa virus binding or cell entry | Lassa virus pseudotype entry inhibition, cell reporter | 300,000 tested, 1.2% active | Potency, µM (top dose mostly 37.9 µM), inactives show top-dose activity change, negative = inhibition, usual class: inhibitors; calls by dose curve; tested in HEK293 cells; further: nearly all actives have a fitted effect of over 50% in size
RE007 growth inh: less growth of the S. pombe RE007 Vpr strain | S. pombe RE007 Vpr strain, BacTiter-Glo ATP luminescence, 24 h | Potency, µM (doses to about 92.2 µM), for inactives: at the top dose activity change, negative = less growth, hits mostly inhibitors | 360,000 tested, 0.21% active; active means well fitted falling curve with a large enough effect; inconclusive means small, poorly fitted or top-dose-only effect; inactive means no such curve, though single readings can be large or run the other way; further: nearly all actives have a fitted effect of over 50% in size
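Fission yeast strain RE007, carrying one chromosomally integrated HIV-1 vpr copy, was seeded at OD 0.01 in PMG+AL medium with 23 nL pinned compound. After 24 h at 30 °C and 99% humidity, viability was read by BacTiter-Glo luminescence.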
HCV inhibitor: inhibitors of hepatitis C virus infection | AID 651820 | Potency, µM (top dose mostly 41.8 µM), for the others: top-dose activity change, negative = inhibition, usual class: inhibitors | Huh7.5.1 HCVcc-Cre infection, luciferase reporter, 44 h | 340,000 tested, 3.4% active
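Cells seeded at 1,000/well and cultured 4 h, then compounds added followed by HCVcc-Cre virus (~0.5 moi). After 44 h further culture, luciferase substrate was added, plates held 15 min at room temperature, and luminescence read for 15 sec.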
Sm TGR block: inhibitors of Schistosoma mansoni thioredoxin glutathione reductase. Q962Y6. AID 485364. purified TGR, DTNB reduction, TNB absorbance 405 nm. 360,000 tested, 3% active. Potency, µM (top dose mostly 114 µM), inactives show at the highest dose activity change, negative = inhibition, most hits filed as inhibitors; further: nearly all actives have a fitted effect of over 60% in size
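TGR 20 nM + NADPH 100 uM (dispensed conc.), cpd preinc 15 min RT; start with NADPH (500 uM addition) then DTNB (15 mM addition). Kinetic TNB absorbance, 405 nm filter. Four-parameter Hill fit across titration.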
Marburg entry inh: inhibitors of Marburg virus binding or cell entry | Marburg virus pseudotyped entry inhibition, cell reporter | Potency, µM (top dose mostly 37.8 µM), inactives show at the highest dose activity change, negative = inhibition, usual class: inhibitors | 300,000 tested, 1.8% active | AID 540276; calls by dose curve; tested in HEK293 cells
Numbers without * were called inactive; ! = repeats disagree; [ ] = remark or other dose. Unless noted, the call rests on the fitted dose curve; in most records, active means well fitted curve in the direction sought with a large enough effect; inconclusive means small, poorly fitted or top-dose-only effect, or another doubt; inactive means no such curve, though single readings can be large; an effect the other way counts as inactive or inconclusive. On the % scale 0 is the no-effect control and ±100 the full control effect; potency means the concentration at half of the fitted maximal effect.

Cc1ccc(S(=O)(=O)c2nnn3c2nc(N2CCCC(C)C2)c2cc(Cl)ccc23)cc1C (stereo unspecified) was read as FMDV antiviral 14%, Sm TGR block 1% and Marburg entry inh -15%[46.1 µM].
For CC(Sc1nnc(Cc2cccs2)n1C1CCCCC1)C(=O)N1CCc2ccccc21 (stereo unspecified) the results were FMDV antiviral 8%, LASV entry inh -22%, RE007 growth inh 21%, HCV inhibitor inconclusive, Sm TGR block -3% and Marburg entry inh inconclusive.
For CC#CC#Cc1cccc(=O)o1 the results were FMDV antiviral -26%, RE007 growth inh -5%, HCV inhibitor inconclusive and Sm TGR block 20µM*.
CCCCN(C)C(=O)c1ccc(CS(=O)(=O)c2ccccc2C)o1 was read as FMDV antiviral -23%, RE007 growth inh -18%, HCV inhibitor -13% and Sm TGR block 25µM*.
Screening CCc1ccc(S(=O)(=O)Nc2cc(SCC(=O)O)c(O)c3ccccc23)cc1 returned FMDV antiviral inconclusive, LASV entry inh inconclusive, RE007 growth inh -17%, HCV inhibitor inconclusive, Sm TGR block 6.3µM* and Marburg entry inh inconclusive.
Screening CC(=O)Nc1ccc(C2=NNC(=Nc3ccc(S(=O)(=O)N4CCOCC4)cc3)SC2)cc1 returned FMDV antiviral -9%, LASV entry inh inconclusive, RE007 growth inh -7%, HCV inhibitor inconclusive, Sm TGR block -2% and Marburg entry inh 11µM*.
For COc1cc(CNCCSc2nnnn2C)ccc1OCc1ccc(C)cc1 the results were FMDV antiviral 4%, LASV entry inh inconclusive, Sm TGR block -2% and Marburg entry inh 24%[46.1 µM].
Screening CCc1cccc(C)c1NC(=O)C(CC)Sc1nc2ccncc2[nH]1 (stereo unspecified) returned FMDV antiviral -18%, LASV entry inh 6%[46.1 µM], Sm TGR block 2% and Marburg entry inh inconclusive.
For COC(=O)c1cc2c(n1S(=O)(=O)c1ccc(C)cc1)C(=O)C(=O)c1[nH]cc(C(=O)OCc3ccccc3)c1-2 the results were FMDV antiviral 11µM*, LASV entry inh 2.8µM*, RE007 growth inh 3%, HCV inhibitor inconclusive and Marburg entry inh inconclusive.
`COc1ccc2nc(NC(=O)c3cc(C)oc3C)sc2c1` gave FMDV antiviral 29%, LASV entry inh 7%, RE007 growth inh inconclusive, HCV inhibitor inconclusive, Sm TGR block -8% and Marburg entry inh 0%.
Screening Cc1cccc(NC(=S)NCCc2ccccc2)c1C returned FMDV antiviral 24%, LASV entry inh -2%, RE007 growth inh -4%, HCV inhibitor inconclusive, Sm TGR block -3% and Marburg entry inh inconclusive.
For CCCCn1c(=N)n(CCOc2ccccc2OC)c2ccccc21 the results were FMDV antiviral inconclusive, LASV entry inh inconclusive, Sm TGR block -8% and Marburg entry inh inconclusive.
`CCOC(=O)c1c(-c2ccccc2)csc1NC(=O)C1CCCO1` (stereo unspecified) gave LASV entry inh -21%, RE007 growth inh -3%, HCV inhibitor 10µM*, Sm TGR block 0% and Marburg entry inh -19%.
Cc1ccc(-c2nnc(NCc3nc4ccccc4[nH]3)c3ccccc23)cc1S(=O)(=O)N(C)C was read as FMDV antiviral inconclusive, LASV entry inh 18µM*, RE007 growth inh -9%, HCV inhibitor inconclusive, Sm TGR block -2% and Marburg entry inh inconclusive.
CC(=O)c1cccc(NC(=O)c2cccc3c(-c4cnn(C)c4)coc23)c1 was read as FMDV antiviral -11% and RE007 growth inh 10%.
`CN(C)CC(=O)c1c(N)n(Cc2ccccc2)c(=O)n(C)c1=O` gave FMDV antiviral -18%, LASV entry inh -2%, RE007 growth inh 22%, HCV inhibitor 7%, Sm TGR block 2% and Marburg entry inh 11%[46.1 µM].
For Cc1cc(Nc2ccc(Br)cc2)nc(-c2ccccc2O)n1 the results were FMDV antiviral 14%, RE007 growth inh -15%, HCV inhibitor 13µM* and Sm TGR block 5%.
Screening CCN(CC)CCNC(=O)c1cc2c(=O)n(CC)c3ccccc3c2s1 returned FMDV antiviral 2%, LASV entry inh 3%[46.1 µM], RE007 growth inh inconclusive, HCV inhibitor inconclusive, Sm TGR block -2% and Marburg entry inh -16%[46.1 µM].
Cn1c(N)c(C(=O)COC(=O)c2cc(-c3ccco3)nc3ccccc23)c(=O)n(Cc2ccccc2)c1=O was read as LASV entry inh 12%, HCV inhibitor 2%[8.37 µM], Sm TGR block 8.9µM* and Marburg entry inh 2%.
For CC1CCC(C(=O)NNC(=O)c2cc(-c3ccco3)[nH]n2)CC1 (stereo unspecified) the results were FMDV antiviral -1%, LASV entry inh -11%, RE007 growth inh 5%, HCV inhibitor inconclusive, Sm TGR block -5% and Marburg entry inh 6%[46.1 µM].
CCN(CC)c1ccc(/C=C(\C#N)c2nc(-c3cccs3)c(NC(C)=O)s2)cc1 was read as HCV inhibitor 13µM*, Sm TGR block -1% and Marburg entry inh -7%.
`CCCOc1ccc(C(=O)CCN2CCN(C(=O)OCC)CC2)cc1` gave FMDV antiviral -22%, LASV entry inh inconclusive, RE007 growth inh 32µM*, HCV inhibitor 10%, Sm TGR block 100µM* and Marburg entry inh -27%[46.1 µM].
Screening Cc1cccc(-n2nnnc2S(C)(=O)=O)c1 returned FMDV antiviral 25µM*, LASV entry inh inconclusive and Sm TGR block 2.5µM*.
COc1ccc(-c2sc3ccc(OC)cc3c2C#CCCO)cc1 was read as FMDV antiviral 11%, RE007 growth inh -17%, HCV inhibitor inconclusive and Sm TGR block inconclusive.
Cc1ccnc(NC(=O)c2ccc(OCC3CCCO3)cc2)c1 (stereo unspecified) was read as FMDV antiviral 16µM*, LASV entry inh 6.3µM*, RE007 growth inh inconclusive, HCV inhibitor -1%, Sm TGR block -5% and Marburg entry inh 3.5µM*.
`CCOc1ccc(CCNC(=O)CCc2cn(Cc3ccc(F)cc3)c3ccccc23)cc1` gave FMDV antiviral -15%, LASV entry inh -8%[46.1 µM] and Sm TGR block 1%.
Screening CCc1nn(CC(=O)NCc2ccc(C)cc2)c(=O)c2cc3occc3n12 returned FMDV antiviral -19%, LASV entry inh 27%[46.1 µM], Sm TGR block 3% and Marburg entry inh -29%[46.1 µM].

Compound activity: PubChem BioAssay, National Center for Advancing Translational Sciences (NCATS)
